FEN1 inh: human FEN1 inhibition; P39748; Recombinant FEN1 flap cleavage, fluorescence, 15 min; Potency, µM (titrated, usually from 114 µM), for the others: top-dose activity change, negative = inhibition, hits mostly inhibitors; hit rate 0.35% among 390,000; further: potency means the concentration at half of the fitted maximal effect; on the % scale 0 is the no-effect control and ±100 the full control effect; nearly all actives have a fitted effect of over 65% in size
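In this screen, 50 nM flap DNA substrate was added to 10 nM FEN1 pretreated with compound for 15 min at room temperature; cleavage was followed with reads at 0 and 15 min, and Hill fitting gave concentration–response parameters.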
PI5P4K alpha inh: blocks human PI5P4K alpha kinase activity; P48426; AID 652105; hit rate 1.2% among 330,000; PI5P4Kalpha enzyme, ADP-Glo luminescence, 60 min; active compounds read low; max response, %; active means max response of -50% or lower; inconclusive means between -30% and -50%; inactive means -30% or higher; further: value at the top dose of about 77 µM; on the % scale 0 is the no-effect control and ±100 the full control effect
Target sequence (P48426 whole entry, looked up): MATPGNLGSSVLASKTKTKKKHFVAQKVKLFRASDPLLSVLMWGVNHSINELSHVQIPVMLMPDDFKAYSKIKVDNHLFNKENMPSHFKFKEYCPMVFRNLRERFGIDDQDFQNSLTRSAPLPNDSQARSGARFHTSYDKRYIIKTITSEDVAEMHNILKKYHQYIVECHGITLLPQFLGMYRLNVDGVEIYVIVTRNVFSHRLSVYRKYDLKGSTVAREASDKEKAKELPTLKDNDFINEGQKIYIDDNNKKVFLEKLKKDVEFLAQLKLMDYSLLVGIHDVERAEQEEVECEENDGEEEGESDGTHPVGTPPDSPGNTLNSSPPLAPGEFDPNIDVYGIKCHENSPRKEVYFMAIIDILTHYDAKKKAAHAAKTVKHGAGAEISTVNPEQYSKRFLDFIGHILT
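Single end-point luminescence (ADP-Glo) quantified ADP from PI5P4Kalpha turnover; ATP 5 microM final, 1 h at RT, 0.1% CHAPS and 0.28 mM EGTA in HEPES pH 7.4.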
Tb PGK inh: T. brucei PGK inhibition; hit rate 0.043% among 380,000; PGK/GAPDH coupled, Kinase-Glo luminescence, 60 min; Potency, µM (doses to about 57.5 µM), for inactives: at the highest dose activity change, negative = inhibition, hits mostly inhibitors; P07378; further: potency means the concentration at half of the fitted maximal effect; on the % scale 0 is the no-effect control and ±100 the full control effect; nearly all actives have a fitted effect of over 60% in size
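Recombinant glycosomal PGK reaction used 1,3-bisphosphoglycerate generated in-well by GAPDH (100nM final) in 100mM TEA pH 7.6, 5mM MgCl2, 0.01% Tween-20. After 60 minutes at room temperature, ATP was read by Kinase-Glo Plus luminescence end-point.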
Pin1 inhibitor: human Pin1 inhibition | Pin1 FP peptide displacement, HiFluor488, 10 min | Potency, µM (highest dose often 115 µM), for the others: at the top dose activity, negative = inhibition, actives largely listed as inhibitors | hit rate 0.009% among 390,000 | AID 504891; active means well fitted inhibition curve with a large enough effect in the polarisation, with a control signal flat, not every such curve was filed as active; inconclusive means small, poorly fitted or top-dose-only effect, or effect the other way, or a change in a side signal; inactive means no such curve, though single readings can be large or run the other way; the % refers to the polarisation; further: potency means the concentration at half of the fitted maximal effect; on the % scale 0 is the no-effect control and ±100 the full control effect
Target sequence (Q13526 whole entry, looked up): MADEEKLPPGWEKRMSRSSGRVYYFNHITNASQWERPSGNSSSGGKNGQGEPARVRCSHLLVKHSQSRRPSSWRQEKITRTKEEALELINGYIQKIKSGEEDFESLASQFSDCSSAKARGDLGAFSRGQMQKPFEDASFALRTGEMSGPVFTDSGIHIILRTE
GRP78 ERSR act: inducers of ER stress response in human glioma cells. U87-MG GRP78 promoter luciferase reporter, 16 h. Potency, µM, for the others: at the highest dose activation, hits mostly activators. hit rate 0.02% among 420,000; further: potency means the concentration at half of the fitted maximal effect; series mostly up to about 76 µM; % of control where 0% means no effect; nearly all actives have a fitted effect of over 35% in size
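Stably transfected U87-MG human glioma cells carrying a GRP78-based luminescent sensor were seeded at 1000 cells/well, pin-dosed with compounds and incubated 16 h. Luciferase reagent was then added, and end-point luminescence was read after 10 min at room temperature.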
WRN helicase inh: blocks human WRN helicase | Q14191 | WRN helicase unwinding, fluorescent forked duplex, kinetic | Potency, µM (doses to about 114 µM), for the others: at the top dose activity change, negative = inhibition, usual class: inhibitors | hit rate 0.46% among 360,000; further: potency means the concentration at half of the fitted maximal effect; on the % scale 0 is the no-effect control and ±100 the full control effect; nearly all actives have a fitted effect of over 55% in size
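Enzyme (20 nM final) and test compound sit together 15 min at room temperature before substrate addition. Substrate is a single-forked duplex oligonucleotide (100 nM) labelled with fluorophore and quencher, with 2 mM ATP; helicase unwinding raises red fluorescence, read kinetically.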
An asterisk follows results filed as active; [ ] = remark or other dose. An excerpt weighted towards active compounds, which were near 1.3% of everything screened. Unless noted, the call rests on the fitted dose curve; in most records, active means well fitted curve in the direction sought with a large enough effect; inconclusive means small, poorly fitted or top-dose-only effect, or another doubt; inactive means no such curve, though single readings can be large; an effect the other way counts as inactive or inconclusive.

c1ccc2sc(-c3cc4c(c(OC5CCOC5)c3)OCCN(Cc3cccn3-c3nccs3)C4)nc2c1 (stereo not given) was read as GRP78 ERSR act -3%.
O=C(N/N=C/c1ccccn1)c1cc(-c2ccc3ccccc3c2)n[nH]1 was read as FEN1 inh 45µM*, PI5P4K alpha inh inconclusive, Tb PGK inh -29%, Pin1 inhibitor inconclusive, GRP78 ERSR act 4% and WRN helicase inh inconclusive.
For O=c1c(O)c(-c2cc(O)c(O)c(O)c2)oc2cc(O)ccc12 the results were GRP78 ERSR act -3%.
For COc1cc(C=C2C(=O)C=CC2=O)ccc1O the results were PI5P4K alpha inh -104* and WRN helicase inh 10µM*.
For CCOC(=O)C1CCN(C(=O)Cn2ncc3c4ccccc4n(Cc4ccccc4)c3c2=O)CC1 the results were FEN1 inh -3%, Tb PGK inh inactive, Pin1 inhibitor 25% and GRP78 ERSR act 32µM*.
COc1cc(NC(=O)COC(=O)CCc2nc3ccccc3c(=O)[nH]2)cc(OC)c1 was read as FEN1 inh 1%, PI5P4K alpha inh -10, Tb PGK inh 3%, Pin1 inhibitor 8%, GRP78 ERSR act -4% and WRN helicase inh -29%.
`CCC1CN(CCNC(=O)c2cccnc2OC)Cc2cc(OC)ccc2O1` (stereo not given) gave GRP78 ERSR act -4%.
`N#CC(C#N)=C1C=CC=CN1/C(=C\c1ccccc1Cl)C(=O)c1ccccc1` gave FEN1 inh -11%, PI5P4K alpha inh -21, Tb PGK inh inactive, Pin1 inhibitor inconclusive, GRP78 ERSR act -14% and WRN helicase inh 50µM*.
For CCS(=O)(=O)Nc1cc(C(=O)N2CCCN(C=O)CC2)c2c(c1)nc(-c1ccccc1)n2C the results were GRP78 ERSR act -3%.
Screening CC(=O)Nc1ccc(S(=O)(=O)NC(CC(=O)NCCc2ccccc2)C(C)C)cc1 (stereo not given) returned FEN1 inh 11%, Tb PGK inh -1%, Pin1 inhibitor -6%, GRP78 ERSR act inconclusive and WRN helicase inh -8%.
Screening Cn1c2ccccc2c(=O)c2c(=O)n(C3CCCCC3)c(-c3cccs3)nc21 returned FEN1 inh 56µM*, Tb PGK inh inactive, Pin1 inhibitor -16%, GRP78 ERSR act -4% and WRN helicase inh -14%[57.1 µM].
Cc1c(C(=O)N2CC3CCC2C3)sc2ncnc(NCCc3ccccn3)c12 (stereo not given) was read as GRP78 ERSR act -5%.
For Cc1ccc(C)c(C(=O)N2CCC(C3(c4ccccn4)NC(=O)N(CC4CCCO4)C3=O)CC2)c1 (stereo not given) the results were GRP78 ERSR act -3%.
Screening N#CN=C1SCCS1 returned FEN1 inh 0%, PI5P4K alpha inh -54*, Tb PGK inh 4%, Pin1 inhibitor 2%, GRP78 ERSR act -8% and WRN helicase inh inconclusive.
COc1ccc(-n2sc3ccccc3c2=O)cc1 was read as PI5P4K alpha inh -89*, Tb PGK inh -1%, GRP78 ERSR act -11% and WRN helicase inh -2%.
COc1cc([N+](=O)[O-])cc(/C=N/NC(=O)c2cc(-c3ccccc3)nc3ccccc23)c1O was read as FEN1 inh -1%, PI5P4K alpha inh -57*, Tb PGK inh -8%, Pin1 inhibitor 30%, GRP78 ERSR act -4% and WRN helicase inh -1%.
Screening NC(=O)c1c(NC(=O)CN2C(=O)CCC2=O)sc2c1CCCCC2 returned FEN1 inh -2%, PI5P4K alpha inh -11, Tb PGK inh -3%, Pin1 inhibitor 0%, GRP78 ERSR act -3% and WRN helicase inh -6%.
`CCOc1ccc(N=Cc2ccc(N(C)C)cc2)c(O)c1` gave PI5P4K alpha inh -54*, Tb PGK inh inactive, GRP78 ERSR act 5% and WRN helicase inh -35%.
Screening CCN(CC)S(=O)(=O)c1ccc(C(=O)NCc2ccc3c(c2)cc(C)n3C)cc1 returned FEN1 inh inconclusive, PI5P4K alpha inh -3, Tb PGK inh 1%, Pin1 inhibitor inconclusive, GRP78 ERSR act -2% and WRN helicase inh 50µM*.
`CN1CCc2nc(SCC(=O)Nc3cccc(F)c3)c(C#N)c(-c3cccs3)c2C1` gave FEN1 inh -9%, Pin1 inhibitor inconclusive, GRP78 ERSR act 1% and WRN helicase inh -19%.
`O=C1N/C(=N/O)S/C1=C/c1cccnc1` gave FEN1 inh 15%, PI5P4K alpha inh -55*, Tb PGK inh -3%, Pin1 inhibitor -1%, GRP78 ERSR act 2% and WRN helicase inh -2%.
Screening CN(Cc1ccccc1F)Cc1cc(=O)oc2cc(O)c(Cl)cc12 returned FEN1 inh -5%, PI5P4K alpha inh -63*, Tb PGK inh -3%, Pin1 inhibitor -5%, GRP78 ERSR act 4% and WRN helicase inh -10%.
Screening O=c1c2[nH]c3cc(Br)sc3c2cnn1Cc1ccccc1F returned Pin1 inhibitor -4%.
`CC(C)(C)OC(=O)Cc1nnc(-c2cc3ccccc3[nH]2)s1` gave Pin1 inhibitor 11%.
Screening COc1ccc(C)cc1NC(=O)C(OC(=O)CNC(=O)c1ccccc1)c1ccccc1 (stereo not given) returned Pin1 inhibitor -1%.
For CCCN(c1ccc(C(C)C)cc1)S(=O)(=O)c1ccc2c(c1)oc(=O)n2CC(=O)OCC the results were FEN1 inh -19%, Tb PGK inh -5%, Pin1 inhibitor -3% and GRP78 ERSR act 20µM*.
Screening Cc1ccc(NS(=O)(=O)c2cc3c(cc2N(C)C)CCC(=O)N3)cc1C returned Pin1 inhibitor 6%.
For Cc1ccccc1S(=O)(=O)/N=C(/c1ccccc1)N1CCOCC1 the results were FEN1 inh -4%, PI5P4K alpha inh -52*, Tb PGK inh -6%, Pin1 inhibitor -14%, GRP78 ERSR act 4% and WRN helicase inh -16%.
Screening Cc1ccc(S(=O)(=O)N2CCN(C(=O)Cc3ccc(S(=O)(=O)N4CCOCC4)s3)CC2)cc1 returned FEN1 inh -16%, PI5P4K alpha inh -3, Tb PGK inh -9%, Pin1 inhibitor 10%, GRP78 ERSR act -4% and WRN helicase inh 11%.
O=C(O)c1cc(=S)nc[nH]1 was read as FEN1 inh -1%, PI5P4K alpha inh -65*, Tb PGK inh 2%, Pin1 inhibitor 2%, GRP78 ERSR act -1% and WRN helicase inh -31%.
For CSc1nccc(-c2cc(Cl)c3c(c2)CC(CNC(=O)c2nonc2C)O3)n1 (stereo not given) the results were GRP78 ERSR act -3%.
